Bioassay records deposited in PubChem by several laboratories.
SENP8 block-1: human SENP8 protease inhibitors, primary screen, biochemical, fluorescence, Nedd8 protein substrate, uHTS; Sentrin-specific protease 8 (Homo sapiens), Q96LD8; AID 602440, 2012; actives 0.64% (n = 360,000); recombinant SENP8; inhibition, % at 20 µM; in the data active = inhibition mostly above about 40%, no sharp cut-off; inactive = mostly below about 27%
AHR act: AHR activators, primary screen, cell-based, luminescence, luciferase reporter, human. activation, % at 5 µM. AHR-responsive luciferase reporter cells. Aryl hydrocarbon receptor (Homo sapiens), P35869. actives 2.5% (n = 320,000); in the data active = activation above about 47%;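 note: 0% = vehicle wells and 100% = reference agonist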
SENP7 inh: SENP7 protease inhibitors, primary screen, biochemical, luminescence, uHTS. recombinant SENP7, Z-RLRGG-aminoluciferin luminescence, 40 min. inhibition, % at 5 µM. actives 1.5% (n = 330,000). Sentrin-specific protease 7 (Homo sapiens), Q9BQF6;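 active = inhibition above about 50% at the single test dose, limit read from the data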;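 note: plate controls were DMSO with enzyme for no effect and no enzyme buffer wells for full effect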
EBI2 antag: EBI2 receptor antagonists, beta-arrestin recruitment, primary screen, cell-based, luminescence, 7a,25-OHC stimulation, uHTS; G-protein coupled receptor 183 (Homo sapiens), P32249; 7a,25-OHC stimulated; inhibition, % at 5 µM; actives 0.81% (n = 360,000); in the data active = inhibition above about 38%;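 note: enzyme fragment complementation signal reports receptor beta-arrestin coupling in cells; 0% = agonist plus DMSO wells and 100% = wells without agonist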
SENP6 inh: SENP6 protease inhibitors, primary screen, biochemical, luminescence, uHTS; Recombinant SENP6 catalytic domain, aminoluciferin luminescence; inhibition, % at 10 µM; actives 1.8% (n = 330,000);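 active = inhibition above about 50% at the single tested dose, limit read from the data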;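 note: plate controls were DMSO wells with enzyme for no effect and DMSO wells lacking enzyme for full effect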
Target sequence (Q9GZR1 628-1112 limits assumed): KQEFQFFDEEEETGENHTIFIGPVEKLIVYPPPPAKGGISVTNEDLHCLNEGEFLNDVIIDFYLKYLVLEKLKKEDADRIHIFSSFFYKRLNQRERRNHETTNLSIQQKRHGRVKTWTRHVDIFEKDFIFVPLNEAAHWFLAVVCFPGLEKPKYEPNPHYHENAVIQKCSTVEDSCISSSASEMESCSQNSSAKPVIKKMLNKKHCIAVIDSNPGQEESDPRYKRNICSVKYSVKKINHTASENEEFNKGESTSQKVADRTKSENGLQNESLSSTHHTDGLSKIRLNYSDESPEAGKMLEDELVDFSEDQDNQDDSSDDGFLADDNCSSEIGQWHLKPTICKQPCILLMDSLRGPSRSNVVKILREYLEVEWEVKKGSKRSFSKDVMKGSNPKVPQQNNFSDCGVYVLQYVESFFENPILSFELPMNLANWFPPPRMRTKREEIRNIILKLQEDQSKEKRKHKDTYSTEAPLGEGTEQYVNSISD
SENP8 block-2: SENP8 protease inhibitors, primary screen, biochemical, luminescence; Sentrin-specific protease 8 (Homo sapiens), Q96LD8; purified SENP8, Z-RLRGG-aminoluciferin cleavage; inhibition, % at 10 µM; actives 1.2% (n = 330,000); AID 2540, 2010; in the data active = inhibition above about 50%
SENP8 confirm: SENP8 protease inhibitors, retest, confirmation, biochemical, luminescence, single concentration; inhibition, % at 12.5 µM; actives 40% (n = 6,200); Recombinant SENP8, Z-RLRGG-aminoluciferin luminescence, 60 min; shares compounds with SENP7 inh; AID 488912, 2010;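 active = mean inhibition across replicates above about 50%, limit read from the data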
SENP6 confirm: SENP6 protease inhibitors, confirmation, biochemical, luminescence, single concentration. shares compounds with SENP7 inh. recombinant SENP6, Z-RLRGG-aminoluciferin luminescence. inhibition, % at 12.5 µM. actives 58% (n = 6,200). AID 488915, 2010
SENP7 confirm: SENP7 protease inhibitors, retest, confirmation, biochemical, luminescence, single concentration; shares compounds with SENP7 inh; recombinant SENP7, Z-RLRGG-aminoluciferin luminescence, 40 min; inhibition, % at 12.5 µM; actives 69% (n = 6,200); AID 488917, 2010
Casp3 select: caspase-3 protease inhibitors, confirmation, selectivity assay for SENP inhibitor project, biochemical, single concentration; inhibition, % at 12.5 µM; shares compounds with SENP7 inh; actives 60% (n = 6,200); purified caspase-3, Z-DEVD-aminoluciferin luminescence, 60 min;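 active = mean inhibition above about 50%, limit read from the data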;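 note: plate controls were enzyme with DMSO for no effect and wells without caspase-3 for full effect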
Luc interf: counter-screen for SENP inhibitors: luminescence interference | Pre-incubated SENP8/Z-RLRGG-aminoluciferin, luciferase luminescence interference | inhibition, % at 12.5 µM | shares compounds with SENP7 inh | actives 39% (n = 6,200);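 active = mean inhibition above about 50% when retested at one dose, limit read from the data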;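 note: plate controls were DMSO wells with completed reaction for no effect and substrate without enzyme for full effect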
Active calls of the source: *. Sampled rows, rich in hits. Any-hit rate of the full collection: about 5%.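 Rule for the calls, unless noted: active = mean inhibition above about 50% in the one-dose retest (limit read from the data); inactive = the rest.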

What do the screens show for `Cc1nc(N=Nc2ccc(O)cc2)n[nH]1`?
SENP8 block-1: 21; AHR act: 13; SENP7 inh: 58*; EBI2 antag: -10; SENP6 inh: 75*; SENP8 block-2: 45; SENP8 confirm: 58*; SENP6 confirm: 53*; SENP7 confirm: 86*; Casp3 select: 87*; Luc interf: 63*

Results for COc1ccc2c(c1)CCCC21NC(=O)N(CC(=O)NCc2cccs2)C1=O (stereo unspecified) ?
SENP8 block-1: 11; AHR act: -1; SENP7 inh: -15; EBI2 antag: 4; SENP6 inh: -17; SENP8 block-2: -17

What do the screens show for `Fc1cccc(F)c1CSc1nc2ccccc2[nH]1`?
SENP8 block-1: 9; AHR act: 6; SENP7 inh: 74*; EBI2 antag: 5; SENP6 inh: 77*; SENP8 block-2: 52*; SENP8 confirm: 62*; SENP6 confirm: 62*; SENP7 confirm: 89*; Casp3 select: 71*; Luc interf: 74*

What do the screens show for `Cc1onc(C(=O)Nc2cccnc2Cl)c1[N+](=O)[O-]`?
SENP8 block-1: 9; AHR act: -2; SENP7 inh: 0; EBI2 antag: -7; SENP6 inh: -8; SENP8 block-2: -1

Results for Cc1ccc(-c2nc3cc(C)ccc3o2)cc1 ?
SENP8 block-1: -34; AHR act: 12; SENP7 inh: 90*; EBI2 antag: 7; SENP6 inh: 90*; SENP8 block-2: 89*; SENP8 confirm: 58*; SENP6 confirm: 77*; SENP7 confirm: 94*; Casp3 select: 78*; Luc interf: 33

What do the screens show for `O=C(Nc1ccc(Cl)cc1)C1C2CCCCC21` (stereo unspecified)?
SENP8 block-1: 11; AHR act: 9; SENP7 inh: -16; EBI2 antag: -4; SENP6 inh: -24; SENP8 block-2: -8

How did O=C(NCc1ccco1)c1ccc(-c2ccc(F)c(F)c2)c2ccoc12 do in these assays?
SENP8 block-1: -2; EBI2 antag: 12

What do the screens show for `Cc1c(/C=N/NC(N)=O)c2ccccn2c1C(=O)c1ccncc1`?
SENP8 block-1: 37; AHR act: 30; SENP7 inh: 6; EBI2 antag: 3; SENP6 inh: -10; SENP8 block-2: -4

What do the screens show for `COc1c(OC(C)=O)ccc(/C=C/c2ccc3ccccc3n2)c1[N+](=O)[O-]`?
SENP8 block-1: 19; AHR act: -2; SENP7 inh: 91*; EBI2 antag: 24; SENP6 inh: 94*; SENP8 block-2: 89*; SENP8 confirm: 86*; SENP6 confirm: 97*; SENP7 confirm: 99*; Casp3 select: 84*; Luc interf: 41

How did CCOc1ccc(-c2nnc3ccc(SCC(=O)N4CCCCC4)nn23)cc1 do in these assays?
SENP8 block-1: -50; AHR act: 6; SENP7 inh: 6; EBI2 antag: 1; SENP6 inh: 4; SENP8 block-2: -1

Results for Brc1ccc(OCc2nc3ccccc3[nH]2)cc1 ?
SENP8 block-1: 14; AHR act: 8; SENP7 inh: 66*; EBI2 antag: 9; SENP6 inh: 62*; SENP8 block-2: 56*; SENP8 confirm: 49; SENP6 confirm: 46; SENP7 confirm: 85*; Casp3 select: 58*; Luc interf: 11

How did CCCCn1c(NC(=O)c2ccccc2Cl)c(C#N)c2nc3ccccc3nc21 do in these assays?
SENP8 block-1: -302; AHR act: 13; SENP7 inh: 70*; EBI2 antag: 1; SENP6 inh: 96*; SENP8 block-2: 94*; SENP8 confirm: 76*; SENP6 confirm: 90*; SENP7 confirm: 78*; Casp3 select: 2; Luc interf: 12

How did COc1ccc(C(=O)O/N=C(/C)c2cccs2)cc1 do in these assays?
SENP8 block-1: 22; AHR act: 3; SENP7 inh: 99*; EBI2 antag: -2; SENP6 inh: 98*; SENP8 block-2: 97*; SENP8 confirm: 12; SENP6 confirm: 101*; SENP7 confirm: 104*; Casp3 select: 99*; Luc interf: 99*

How did Cc1cc(C)nc(NCCC(=O)O)n1 do in these assays?
SENP8 block-1: -12; AHR act: 10; SENP7 inh: 2; EBI2 antag: -4; SENP6 inh: 1; SENP8 block-2: 4

How did CSC1=NSC2=NC(=O)/C(=C\c3ccc(OC(=O)c4ccco4)cc3)C(=N)N12 do in these assays?
SENP8 block-1: 15; AHR act: 13; SENP7 inh: 37; EBI2 antag: -25; SENP6 inh: 89*; SENP8 block-2: 91*; SENP8 confirm: 90*; SENP6 confirm: 90*; SENP7 confirm: 96*; Casp3 select: 90*; Luc interf: 4

What do the screens show for `O=C(CN1CCN(S(=O)(=O)c2ccc3ccccc3c2)CC1)Nc1ccc2c(c1)CCC2`?
SENP8 block-1: 9; AHR act: -1; SENP7 inh: -7; EBI2 antag: 24; SENP6 inh: -7; SENP8 block-2: -4

Results for COc1cccc(-c2noc(-c3ccc4c(c3)OCO4)n2)c1 ?
SENP8 block-1: -10; AHR act: 25; SENP7 inh: 101*; EBI2 antag: 5; SENP6 inh: 92*; SENP8 block-2: 89*; SENP8 confirm: 90*; SENP6 confirm: 88*; SENP7 confirm: 95*; Casp3 select: 92*; Luc interf: 14

What do the screens show for `Cc1c(Cc2ccccc2)c(=O)n2c([nH]c3ccccc32)c1C#N`?
SENP8 block-1: -432; AHR act: 5; SENP7 inh: 11; EBI2 antag: -3; SENP6 inh: 52*; SENP8 block-2: 13; SENP8 confirm: -2; SENP6 confirm: 14; SENP7 confirm: 7; Casp3 select: 4; Luc interf: -1

What do the screens show for `Nc1c(N(Cc2ccco2)C(=O)COc2ccccc2F)c(=O)[nH]c(=O)n1Cc1ccccc1`?
SENP8 block-1: -6; AHR act: -1; SENP7 inh: 0; EBI2 antag: -3; SENP6 inh: -8; SENP8 block-2: 9
